The results in this text go back to PubChem BioAssay (EPA / NIEHS).

Values joined by “and” are separate entries in the source; they are usually repeats but may differ in a detail not shown here. Equal values may be shown once. The source holds several records for some structures; these can differ, active in one and inactive in another. Active and inactive are the calls of the source. How the source made its calls: active means hit-call score of the fitted dose curve at least 0.9, where 1 is the maximum; inactive means score below 0.9.

The nature of test [1]: ATG_M_61_CIS: Attagene CIS-FACTORIAL HepG2 Assay for M61 Transcription Factor (Internal Marker) (AID 2282937). To be noted: HepG2 Attagene CIS-FACTORIAL M61 internal marker reporter; actives raise or lower the signal. In outline:
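Readout is reporter mRNA by RT-PCR, fluorescent primer extension and capillary electrophoresis, with gain or loss fitted relative to DMSO. Transfected HepG2 cells carrying endogenous-TF-driven cis reporters were exposed to chemicals for 24 hours.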

Test [2] in a line: ATG_EGR_CIS: Attagene CIS-FACTORIAL HepG2 Assay for human Early Growth Response 1 (EGR1) (AID 2282938). Conditions: HepG2 Attagene CIS-FACTORIAL EGR reporter mRNA; actives raise or lower the signal. The essentials:
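After 24 h compound exposure, RNA from reporter-transfected HepG2 cells was reverse-transcribed, PCR-amplified, fluorescently labelled and resolved by capillary electrophoresis. EGR1 reporter transcript changes, up or down, were fitted against DMSO, reflecting endogenous transcription-factor activity.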

Test [3] in a line: ATG_M_19_CIS: Attagene CIS-FACTORIAL HepG2 Assay for M19 Transcription Factor (Internal Marker) (AID 2282939). Conditions: HepG2 Attagene CIS-FACTORIAL M19 internal marker reporter; actives raise or lower the signal. The essentials:
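HepG2 cells transiently transfected with cis-regulated multiple reporter transcription units were dosed for 24 h; reporter mRNA was quantified by RT-PCR, 6-FAM primer-extension labelling, HpaI digestion and capillary electrophoresis, with bidirectional fitting against DMSO baseline.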

Test [4] is described as follows: ATG_ERE_CIS: Attagene CIS-FACTORIAL HepG2 Assay for Estrogen Response Element (ERE) (AID 2282940). Conditions: HepG2 ERE cis-reporter, Attagene RNA transcript; actives raise or lower the signal. In outline:
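HepG2 cells transiently transfected with cis-promoter-driven multiplexed reporter transcription units report endogenous TF activity. After 24 h compound exposure, reporter mRNA is quantified by RT-PCR with capillary electrophoresis fluorescence; bidirectional fitting versus DMSO baseline.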

The nature of test [5]: ATG_GATA_CIS: Attagene CIS-FACTORIAL HepG2 Assay for human GATA Binding Protein (AID 2282944). To be noted: HepG2 GATA cis-element reporter, Attagene multiplex mRNA; actives raise or lower the signal. In outline:
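HepG2 cells transiently transfected with multiplexed cis-element reporter units reflecting endogenous transcription factor activity; reporter mRNA measured after 24 h dosing by RT-PCR, 6-FAM labeling, HpaI digestion and capillary electrophoresis. Bidirectional fitting versus DMSO baseline.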

Test [6] is described as follows: ATG_GLI_CIS: Attagene CIS-FACTORIAL HepG2 Assay for human Zinc Finger Protein GLI1 (AID 2282945). Conditions: HepG2, Attagene cis-factorial reporter mRNA, GLI element; actives raise or lower the signal. In outline:
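Transiently transfected HepG2 cells report endogenous transcription factor activity via cis-element-driven reporter units. After 24 h compound exposure, reporter mRNA was measured by RT-PCR with capillary electrophoresis; bidirectional fitting against DMSO baseline.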

A short description of test [7]: ATG_Ets_CIS: Attagene CIS-FACTORIAL HepG2 Assay for human Erythroblast Transformation Specific (ETS) (AID 2282941). To be noted: HepG2 ETS cis-reporter transcription; AC50: actives raise or lower the signal unless noted; outcome: actives raise or lower the signal unless noted. The essentials:
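After transient cis-reporter transfection, HepG2 cells receive test chemical for 24 h. Reporter mRNA levels, measured by RT-PCR and capillary electrophoresis fluorescence, are analysed bidirectionally relative to the DMSO baseline.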

Test [8] addresses Hepatocyte nuclear factor 3-beta (Homo sapiens) (UniProt Q9Y261). Kind of test: ATG_FoxA2_CIS: Attagene CIS-FACTORIAL HepG2 Assay for human Forkhead box A2 (FOXA2) (AID 2282942). To be noted: HepG2 cis-reporter transcription factor activity, 24 h; actives raise or lower the signal. In outline: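 Endogenous transcription factor activity is captured via cis-element-driven reporter transcripts in transfected HepG2. Total RNA taken at 24 h post-dosing; labelled RT-PCR products resolved by capillary electrophoresis. Gain or loss fitted versus DMSO.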

The nature of test [9]: ATG_FoxO_CIS: Attagene CIS-FACTORIAL HepG2 Assay for human Forkhead box O (FoxO) (AID 2282943). Conditions: HepG2 Attagene cis-reporter, FoxO element, mRNA; actives raise or lower the signal. The essentials: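 HepG2 cells transiently transfected with cis-element-driven reporter units report endogenous FoxO activity. After 24 h chemical exposure, reporter mRNA quantified by RT-PCR, fluorescent labeling, HpaI digestion and capillary electrophoresis; bidirectional fit versus DMSO.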

In test [10] the target is Bile acid receptor (Homo sapiens) (UniProt Q96RI1). Kind of test: ATG_IR1_CIS: Attagene CIS-FACTORIAL HepG2 Assay for human Nuclear Receptor Subfamily 1 Group H Member 4 (NR1H4), IR1 submotif (AID 2282946). To be noted: IR1 reporter transcription, actives raise or lower the signal. The essentials:
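HepG2 cells transiently transfected with multiple cis-promoter-driven reporter units to measure endogenous transcription factor activity; 24 h exposure. Reporter mRNA read by RT-PCR, FAM labelling, HpaI digestion and capillary electrophoresis. Bidirectional fit versus DMSO.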

Chain of Hepatocyte nuclear factor 3-beta (Homo sapiens) (Q9Y261 whole entry, looked up): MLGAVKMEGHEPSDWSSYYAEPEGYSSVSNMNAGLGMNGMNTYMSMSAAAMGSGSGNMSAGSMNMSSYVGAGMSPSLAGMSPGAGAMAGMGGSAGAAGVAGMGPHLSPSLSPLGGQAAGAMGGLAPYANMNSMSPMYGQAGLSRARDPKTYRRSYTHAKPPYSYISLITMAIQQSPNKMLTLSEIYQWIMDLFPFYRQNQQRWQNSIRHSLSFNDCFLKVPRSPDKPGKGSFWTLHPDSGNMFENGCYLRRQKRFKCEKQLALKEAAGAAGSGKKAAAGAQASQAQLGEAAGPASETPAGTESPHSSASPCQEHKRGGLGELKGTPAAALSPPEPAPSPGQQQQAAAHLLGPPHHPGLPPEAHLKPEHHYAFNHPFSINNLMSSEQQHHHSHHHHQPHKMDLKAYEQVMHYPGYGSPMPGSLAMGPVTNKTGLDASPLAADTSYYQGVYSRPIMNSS
Chain of Bile acid receptor (Homo sapiens) (Q96RI1 whole entry, looked up): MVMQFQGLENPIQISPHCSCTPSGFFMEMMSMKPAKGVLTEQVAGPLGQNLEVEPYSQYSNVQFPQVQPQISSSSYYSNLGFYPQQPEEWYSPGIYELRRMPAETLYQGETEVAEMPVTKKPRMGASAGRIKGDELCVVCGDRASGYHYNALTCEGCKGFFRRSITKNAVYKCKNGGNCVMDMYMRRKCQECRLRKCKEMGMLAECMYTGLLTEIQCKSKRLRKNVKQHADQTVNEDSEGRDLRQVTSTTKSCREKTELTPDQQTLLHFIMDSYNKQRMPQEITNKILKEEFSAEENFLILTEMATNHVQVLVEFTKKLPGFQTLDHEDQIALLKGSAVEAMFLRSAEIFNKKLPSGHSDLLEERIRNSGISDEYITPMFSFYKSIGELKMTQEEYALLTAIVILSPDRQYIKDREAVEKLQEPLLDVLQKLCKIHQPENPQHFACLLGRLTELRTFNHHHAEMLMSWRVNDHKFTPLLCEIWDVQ

Broadly, the AC50 is the concentration at which the activity in the assay is half-maximal. As for `NC(=NCCCCCCN=C(N)/N=C(\N)Nc1ccc(Cl)cc1)/N=C(\N)Nc1ccc(Cl)cc1`, the molecule was called inactive in [1], in test [2], in [3], in test [4], in [5] and in test [6]. The AC50 in [2] was 5.68 µM (active); in test [3], 26.1 µM (active); in [4], 4.6 µM (active).
`CCOC(=O)c1nc(C(Cl)(Cl)Cl)n(-c2ccc(Cl)cc2Cl)n1`: the molecule was called inactive in test [1], in test [3], in test [4], in test [8], in test [9] and in [5]. The AC50 was 100 µM (active) in [2], 100 µM (active) in test [7], 164 µM (active) in test [6] and 26.6 µM (active) in test [10].
`FC1(F)C=CC(F)(F)C1(F)F`: the result in test [1], in test [2], in [3], in [4], in test [7] and in [8] was inactive. In addition, the outcome in test [9], in test [5], in test [6] and in test [10] was inactive.
As for `CC[N+](CC)(CC)Cc1ccccc1`, the molecule was classed as inactive in test [1], in test [2], in test [3], in test [4], in test [7] and in test [8]. Besides, the outcome in test [9], in test [5], in [6] and in [10] was inactive.
With `C[N+](C)(CCCNS(=O)(=O)CCC(F)(F)C(F)(F)C(F)(F)C(F)(F)C(F)(F)C(F)(F)F)CC(=O)[O-]`, the outcome in [1], in test [2], in test [3], in test [7], in test [8] and in test [9] was inactive. The molecule was called inactive in test [5], in test [6] and in test [10]. The half-maximal activity concentration (AC50) in test [4] was 0.0122 µM (active).
Consider `CCCCCC(C)OC(=O)COc1ccc(Cl)c2cccnc12` (configuration not stated), for which the molecule was called inactive in test [1], in test [2], in test [3], in test [4], in test [7] and in test [8]. Moreover, the outcome in test [9], in [5], in test [6] and in test [10] was inactive.
In the case of `Cc1cc(=O)oc2cc(O)ccc12`, the call in [1], in test [2], in test [3], in [7], in [8] and in [9] was inactive. The outcome in [5] and in [6] was inactive. The AC50 in [4] is 41.8 µM (active) and 58.5 µM (active).
In the case of `Cc1ccc(N=Nc2c(O)ccc3ccccc23)c(C)c1`, the result in [1], in test [2], in [3], in test [7], in test [8] and in [9] was inactive. In addition, the call in [5], in test [6] and in test [10] was inactive. Also, the AC50 in [4] is 5.07 µM (active).
For `O=C(O)CCC(F)(F)C(F)(F)C(F)(F)C(F)(F)C(F)(F)F`, the outcome in test [1], in test [2], in test [3], in test [4], in [7] and in test [8] was inactive. Besides, the molecule was called inactive in [9], in test [5], in [6] and in test [10].
On to `CCCCN(C)C`, for which the call in test [1], in test [2], in test [3], in test [4], in test [7] and in test [8] was inactive. In addition, the call in test [9], in test [5], in test [6] and in test [10] was inactive.
Consider `CCCCc1oc2ccccc2c1C(=O)c1cc(I)c(OCCN(CC)CC)c(I)c1`, for which the results for the half-maximal activity concentration (AC50) in [1], in test [2] and in test [3] were 89.1 µM (active), 20.3 µM (active) and 97.7 µM (active), respectively. Also, the outcome in [4], in test [7], in test [8], in test [9], in test [5] and in test [6] was inactive.
Take `OCC1CCC(CO)CC1` (configuration not stated): the outcome in test [1], in test [2], in test [3], in [7], in test [8] and in test [9] was inactive. For the same molecule, the call in test [5], in test [6] and in [10] was inactive. In [4], the AC50 was 23.2 µM (active).
In the case of `CC1COCc2cc3c(cc21)C(C)(C)C(C)C3(C)C` (configuration not stated), the molecule was called inactive in test [1], in test [3], in test [4], in [7], in test [8] and in test [9]. Also, the molecule was classed as inactive in [6] and in test [10]. In addition, the figures for the AC50 in [2] and in test [5] were 152 µM (active) and 158 µM (active), respectively.
In the case of `CC(=O)Nc1ccc(S(N)(=O)=O)cc1`, the molecule was classed as inactive in test [1], in [2], in test [3], in test [4], in test [7] and in test [8]. Moreover, the molecule was classed as inactive in [9], in [5], in [6] and in test [10].
`FC(F)(F)C(F)(F)C(F)(F)Br`: the molecule was classed as inactive in test [1], in test [2], in test [3], in test [4], in test [7] and in test [8]. In addition, the molecule was classed as inactive in test [9], in test [5], in test [6] and in test [10].
Take `CCO[Si](C)(C)OCC`: the result in [1], in test [2], in test [3], in [4], in test [7] and in test [8] was inactive. For the same molecule, the outcome in test [9], in test [5], in [6] and in test [10] was inactive.
For the molecule `C=CC(F)(F)C(F)(F)C(F)(F)C(F)(F)F`, the molecule was called inactive in test [1], in test [2], in [3], in test [4], in test [7] and in test [8]. Further, the molecule was called inactive in [9], in test [5], in test [6] and in [10].
Consider `c1ccc2c(c1)CCC2`, for which the result in test [1], in test [2], in test [3], in test [4], in test [7] and in test [8] was inactive. Besides, the result in test [9], in test [5], in [6] and in test [10] was inactive.
For `CCCCc1ccc2ccccc2c1S(=O)(=O)O`, the call in test [1], in test [2], in [3], in test [4], in test [7] and in test [8] was inactive. In addition, the call in test [9], in test [5], in test [6] and in [10] was inactive.
For `CCCCCCCCCCCCCCCC(=O)OC`, the result in test [1], in test [2], in test [3], in [4], in [7] and in test [8] was inactive. For the same molecule, the result in [9], in [5], in [6] and in test [10] was inactive.
Regarding `O=C1c2ccccc2C(=O)c2c(O)c(O)cc(O)c21`, the outcome in test [1], in [2], in [3], in [7], in test [8] and in test [9] was inactive. Also, the molecule was classed as inactive in test [5], in [6] and in [10]. Also, the half-maximal activity concentration (AC50) in test [4] was 2.42 µM (active).
